Data on three compounds can be found in PubChem BioAssay (EPA / NIEHS).

Activity calls are given as the source filed them. Rule for the calls: active = hit-call score of the fitted dose curve at least 0.9, where 1 is the maximum; inactive = score below 0.9.

What all share (details): mRNA level, 48 h; actives raise or lower the signal
Read-out in experiment [1]: Bcl-2 (BID) gene, BID (gene 637)
In words: LTEA_HepaRG_BID: Life Technologies and Expression Analysis (LTEA) Assay for Bcl-2 (BID) gene using HepaRG (AID 2283476). Summed up: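 Gene expression by qRT-PCR in HepaRG cells after 48 h exposure, duplicate wells, eight half-log concentrations topping at 100 uM in 0.5% DMSO. Normalized to ACTB, GAPDH, POLR2A; bidirectional fitting relative to DMSO.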

Read-out in a further experiment: Caspase-3 (Homo sapiens) (UniProt P42574)
The experiment is described as follows: LTEA_HepaRG_CASP3: Life Technologies and Expression Analysis (LTEA) Assay for cysteine-aspartic acid protease (CASP3) using HepaRG (AID 2283477). In a few lines:
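In HepaRG liver cells dosed for 48 h at up to 100 uM (eight-point, duplicate), CASP3 expression changes are scored by qRT-PCR. Activity is fitted in both directions with 0.5% DMSO as baseline.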

Read-out in experiment [2]: Cytochrome P450 (CYP24A1), CYP24A1 (gene 1591)
The experiment is described as follows: LTEA_HepaRG_CYP24A1: Life Technologies and Expression Analysis (LTEA) Assay for Cytochrome P450 (CYP24A1) using HepaRG (AID 2283478). Summed up:
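Human liver HepaRG cultures receive each chemical for 48 h across an eight-point half-log series topping at 100 uM in 0.5% DMSO. Induction or suppression of CYP24A1 mRNA is scored relative to vehicle after housekeeping-gene normalization.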

Read-out in experiment [3]: Cytochrome P450 (CYP1A2), CYP1A2 (gene 1544)
The experiment is described as follows: LTEA_HepaRG_CYP1A2: Life Technologies and Expression Analysis (LTEA) Assay for Cytochrome P450 (CYP1A2) using HepaRG (AID 2283479). Summed up: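 Assesses CYP1A2 mRNA in human HepaRG liver cells after 48 h chemical exposure at up to 100 uM. Values come from qRT-PCR with bidirectional curve fitting relative to DMSO.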

Read-out in experiment [4]: cysteine-aspartic acid protease (CASP8), CASP8 (gene 841)
In words: LTEA_HepaRG_CASP8: Life Technologies and Expression Analysis (LTEA) Assay for cysteine-aspartic acid protease (CASP8) using HepaRG (AID 2283480). In a few lines: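 Differentiated HepaRG cells in serum-free induction medium, 48 h exposure, eight-point half-log series from 100 uM in 0.5% DMSO, duplicates. CASP8 mRNA by qRT-PCR, normalized to ACTB, GAPDH, POLR2A; bidirectional fit versus DMSO.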

Read-out in experiment [5]: Cytochrome P450 (CYP2B6), CYP2B6 (gene 1555)
The experiment is described as follows: LTEA_HepaRG_CYP2B6: Life Technologies and Expression Analysis (LTEA) Assay for Cytochrome P450 (CYP2B6) using HepaRG (AID 2283481). In a few lines: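 Using 48 h treatment of HepaRG cells in serum-free induction medium, concentrations spanned half-log steps from 100 uM in 0.5% DMSO vehicle. CYP2B6 mRNA induction or loss is scored by qRT-PCR against DMSO.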

Read-out in experiment [6]: Cytochrome P450 2C19 (Homo sapiens) (UniProt P33261)
In words: LTEA_HepaRG_CYP2C19: Life Technologies and Expression Analysis (LTEA) Assay for CYP2C19 using HepaRG (AID 2283482). Summed up: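 Human HepaRG liver cells received test chemicals for 48 h (highest 100 uM, half-log dilutions in 0.5% DMSO). CYP2C19 mRNA induction or loss is read by multiplexed qRT-PCR and fitted in both directions versus vehicle.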

Read-out in the next experiment: CYP2C8 (gene 1558)
The experiment is described as follows: LTEA_HepaRG_CYP2C8: Life Technologies and Expression Analysis (LTEA) Assay for CYP2C8 using HepaRG (AID 2283483). Summed up: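 Differentiated HepaRG cells in serum-free induction medium exposed 48 h in duplicate to 8 half-log concentrations from 100 uM in 0.5% DMSO. CYP2C8 mRNA by qRT-PCR normalized to ACTB, GAPDH, POLR2A; bidirectional fit versus DMSO.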

Read-out in the next experiment: CYP2C9 (gene 1559)
The experiment is described as follows: LTEA_HepaRG_CYP2C9: Life Technologies and Expression Analysis (LTEA) Assay for CYP2C9 using HepaRG (AID 2283484). Summed up:
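Differentiated human HepaRG cells in serum-free induction medium were exposed 48 h to chemicals in 8-point half-log series from 100 uM (0.5% DMSO), in duplicate. CYP2C9 mRNA was measured by qRT-PCR, normalized to ACTB/GAPDH/POLR2A, with bidirectional fitting versus DMSO.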

Read-out in another experiment: CYP2E1 (gene 1571)
The experiment is described as follows: LTEA_HepaRG_CYP2E1: Life Technologies and Expression Analysis (LTEA) Assay for CYP2E1 using HepaRG (AID 2283485). In a few lines: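 HepaRG cells, plated 48 h, then exposed 48 h in serum-free induction medium to eight half-log concentrations from 100 uM in 0.5% DMSO, duplicate. CYP2E1 mRNA by qRT-PCR, normalized to ACTB/GAPDH/POLR2A; bidirectional fit versus DMSO.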

Read-out in a further experiment: CYP4A11 (gene 1579)
The experiment is described as follows: LTEA_HepaRG_CYP4A11: Life Technologies and Expression Analysis (LTEA) Assay for CYP4A11 using HepaRG (AID 2283486). In a few lines: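 Readout is CYP4A11 mRNA induction or suppression (qRT-PCR, ACTB/GAPDH/POLR2A normalization) in human HepaRG cells after 48 h chemical treatment, concentrations to 100 uM in 0.5% DMSO, fitted bidirectionally against vehicle.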

Read-out in experiment [7]: Cytochrome P450 3A4 (Homo sapiens) (UniProt P08684)
The experiment is described as follows: LTEA_HepaRG_CYP3A4: Life Technologies and Expression Analysis (LTEA) Assay for CYP3A4 using HepaRG (AID 2283487). Summed up:
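In a human hepatic line (HepaRG), duplicate wells were treated 48 h with up to 100 uM chemical in half-log dilutions. Endpoint: CYP3A4 mRNA induction or loss relative to 0.5% DMSO vehicle, by qRT-PCR.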

Read-out in experiment [8]: Pro-epidermal growth factor (Homo sapiens) (UniProt P01133)
The experiment is described as follows: LTEA_HepaRG_EGF: Life Technologies and Expression Analysis (LTEA) Assay for Epidermal growth factor (EGF) using HepaRG (AID 2283489). In a few lines:
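EGF expression changes in human HepaRG cells are scored by bidirectional fitting relative to 0.5% DMSO controls. Chemicals are tested at eight half-log concentrations up to 100 uM for 48 h in serum-free induction medium.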

Read-out in experiment [9]: Early growth response protein 1 (EGR1) transcription factor, EGR1 (gene 1958)
The experiment is described as follows: LTEA_HepaRG_EGR1: Life Technologies and Expression Analysis (LTEA) Assay for Early growth response protein 1 (EGR1) transcription factor using HepaRG (AID 2283490). Summed up:
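Differentiated HepaRG cells in serum-free induction medium exposed 48 hours, duplicate, to 8 half-log concentrations up to 100 uM in 0.5% DMSO. EGR1 mRNA measured by TaqMan qRT-PCR, normalized to ACTB, GAPDH, POLR2A; bidirectional fit versus DMSO.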

Read-out in experiment [10]: Ezrin (EZR), EZR (gene 7430)
The experiment is described as follows: LTEA_HepaRG_EZR: Life Technologies and Expression Analysis (LTEA) Assay for Ezrin (EZR) using HepaRG (AID 2283491). Summed up:
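Gain or loss of EZR mRNA is scored relative to 0.5% DMSO in human HepaRG cultures treated 48 h with test chemicals in duplicate, eight half-log concentrations from 100 uM.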

Read-out in a further experiment: CYP3A5 (gene 1577)
The experiment is described as follows: LTEA_HepaRG_CYP3A5: Life Technologies and Expression Analysis (LTEA) Assay for CYP3A5 using HepaRG (AID 2283493). In a few lines:
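HepaRG cells, plated 48 h then in serum-free induction medium, dosed in duplicate for 48 h with eight half-log concentrations up to 100 uM in 0.5% DMSO. Gene mRNA by Fluidigm TaqMan qRT-PCR, normalized to ACTB, GAPDH, POLR2A.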

Read-out in experiment [11]: Fatty Acid-Binding Protein 1 (FABP1), FABP1 (gene 2168)
In words: LTEA_HepaRG_FABP1: Life Technologies and Expression Analysis (LTEA) Assay for Fatty Acid-Binding Protein 1 (FABP1) using HepaRG (AID 2283494). In a few lines:
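Differentiated human HepaRG cells exposed 48 h in serum-free induction medium to eight half-log concentrations up to 100 uM (0.5% DMSO), duplicate. FABP1 mRNA by qRT-PCR, normalised to ACTB, GAPDH, POLR2A; bidirectional fitting against DMSO.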

Read-out in experiment [12]: Cytochrome P450 4A22 (Homo sapiens) (UniProt Q5TCH4)
In words: LTEA_HepaRG_CYP4A22: Life Technologies and Expression Analysis (LTEA) Assay for Cytochrome P450 4A22 (CYP4A22) using HepaRG (AID 2283495). Summed up:
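Cryopreserved HepaRG cells, plated and cultured 48 h, then switched to serum-free induction medium and treated 48 h (duplicates, up to 100 uM, half-log steps, 0.5% DMSO). Expression change of CYP4A22 was fitted bidirectionally against vehicle.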

Read-out in experiment [13]: DNA damage-inducible transcript 3 (DDIT3), DDIT3 (gene 1649)
The experiment is described as follows: LTEA_HepaRG_DDIT3: Life Technologies and Expression Analysis (LTEA) Assay for DNA damage-inducible transcript 3 (DDIT3) using HepaRG (AID 2283488). Summed up: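 HepaRG cells, 48 h after plating, exposed 48 h in serum-free induction medium to 8 half-log concentrations up to 100 uM in 0.5% DMSO, in duplicate. DDIT3 mRNA measured by TaqMan qRT-PCR, normalized to ACTB, GAPDH and POLR2A. Fitted bidirectionally against DMSO.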

Read-out in experiment [14]: Cytochrome P450 3A7 (Homo sapiens) (UniProt P24462)
In words: LTEA_HepaRG_CYP3A7: Life Technologies and Expression Analysis (LTEA) Assay for CYP3A7 using HepaRG (AID 2283492). In a few lines:
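Cells were thawed, plated, cultured 48 h, then treated for a further 48 h with chemicals (eight-point half-log series from 100 uM, 0.5% DMSO). RNA was isolated and CYP3A7 expression quantified by qRT-PCR normalised to ACTB, GAPDH and POLR2A.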

Caspase-3 (Homo sapiens), sequence (P42574 whole entry, looked up): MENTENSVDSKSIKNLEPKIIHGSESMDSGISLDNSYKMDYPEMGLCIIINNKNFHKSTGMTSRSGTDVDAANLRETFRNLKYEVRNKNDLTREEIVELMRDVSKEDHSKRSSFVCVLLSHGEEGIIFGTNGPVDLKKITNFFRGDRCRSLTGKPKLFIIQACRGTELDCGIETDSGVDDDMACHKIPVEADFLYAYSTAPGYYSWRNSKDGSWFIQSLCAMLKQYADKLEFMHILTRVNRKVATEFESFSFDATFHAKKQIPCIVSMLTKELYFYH
Cytochrome P450 3A4 (Homo sapiens), sequence (P08684 whole entry, looked up): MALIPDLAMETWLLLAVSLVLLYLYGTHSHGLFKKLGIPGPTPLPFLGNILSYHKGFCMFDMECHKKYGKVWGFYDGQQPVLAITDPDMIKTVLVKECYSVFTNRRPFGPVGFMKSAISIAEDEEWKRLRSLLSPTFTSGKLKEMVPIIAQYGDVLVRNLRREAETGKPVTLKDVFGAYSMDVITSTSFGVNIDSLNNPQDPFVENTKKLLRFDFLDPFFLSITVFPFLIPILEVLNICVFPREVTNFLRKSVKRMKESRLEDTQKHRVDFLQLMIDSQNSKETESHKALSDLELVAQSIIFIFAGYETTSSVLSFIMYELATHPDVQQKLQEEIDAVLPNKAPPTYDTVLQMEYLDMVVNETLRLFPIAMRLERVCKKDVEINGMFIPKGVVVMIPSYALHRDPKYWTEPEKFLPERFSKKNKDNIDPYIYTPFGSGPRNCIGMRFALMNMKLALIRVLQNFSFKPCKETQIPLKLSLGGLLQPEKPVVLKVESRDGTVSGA
Cytochrome P450 2C19 (Homo sapiens), sequence (P33261 whole entry, looked up): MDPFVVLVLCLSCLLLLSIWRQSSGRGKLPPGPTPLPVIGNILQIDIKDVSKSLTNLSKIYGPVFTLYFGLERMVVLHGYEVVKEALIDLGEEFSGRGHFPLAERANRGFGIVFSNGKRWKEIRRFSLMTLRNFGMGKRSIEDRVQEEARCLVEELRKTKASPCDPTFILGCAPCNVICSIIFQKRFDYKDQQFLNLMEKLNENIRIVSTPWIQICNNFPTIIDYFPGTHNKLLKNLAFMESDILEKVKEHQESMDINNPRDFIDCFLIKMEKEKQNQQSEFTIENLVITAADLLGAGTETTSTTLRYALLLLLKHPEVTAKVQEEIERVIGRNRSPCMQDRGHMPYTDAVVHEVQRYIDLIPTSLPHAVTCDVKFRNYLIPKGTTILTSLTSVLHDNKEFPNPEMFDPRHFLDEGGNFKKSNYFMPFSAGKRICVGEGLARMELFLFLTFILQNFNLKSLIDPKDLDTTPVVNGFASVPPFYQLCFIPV
Cytochrome P450 3A7 (Homo sapiens), sequence (P24462 whole entry, looked up): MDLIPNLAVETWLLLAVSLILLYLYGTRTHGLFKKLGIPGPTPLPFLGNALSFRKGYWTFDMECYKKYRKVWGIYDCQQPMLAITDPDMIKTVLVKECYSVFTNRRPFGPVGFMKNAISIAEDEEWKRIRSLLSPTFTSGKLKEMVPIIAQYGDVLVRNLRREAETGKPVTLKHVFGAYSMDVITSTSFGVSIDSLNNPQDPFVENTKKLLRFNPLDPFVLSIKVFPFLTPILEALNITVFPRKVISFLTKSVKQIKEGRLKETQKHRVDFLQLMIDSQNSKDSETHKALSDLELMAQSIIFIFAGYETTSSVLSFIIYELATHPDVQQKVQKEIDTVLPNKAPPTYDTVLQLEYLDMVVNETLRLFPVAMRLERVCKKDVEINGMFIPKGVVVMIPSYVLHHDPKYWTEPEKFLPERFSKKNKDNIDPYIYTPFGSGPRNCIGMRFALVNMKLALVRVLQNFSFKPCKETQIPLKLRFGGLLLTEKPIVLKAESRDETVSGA

For orientation: AC50 means the concentration at which the activity in the assay is half-maximal. With `CCNP(=S)(OC)O/C(C)=C/C(=O)OC(C)C` (stereo unspecified), the compound was called inactive (in experiment [1]; with Caspase-3 (Homo sapiens); in [2]; in [4]; with CYP2C9 (gene 1559); in experiment [8]). In addition, the compound was called inactive (in experiment [9]; in experiment [10]; with CYP3A5 (gene 1577); in experiment [11]; in experiment [12]). The AC50 in experiment [3] was 18 µM (active); in experiment [5], 5.19 µM (active); in experiment [6] it was 8.66 µM (active); with CYP2C8 (gene 1558) it was 12.9 µM (active); with CYP2E1 (gene 1571), 34.8 µM (active); with CYP4A11 (gene 1579), 68.4 µM (active). Moreover, the AC50 in [7] was 8.97 µM (active).

`Cc1ccc(N=CN(C)C=Nc2ccc(C)cc2C)c(C)c1`: the compound was called inactive (in [1]; with Caspase-3 (Homo sapiens); in experiment [2]; in experiment [4]; in experiment [6]; in the experiment with CYP2C8 (gene 1558)). Further, the call (with CYP2C9 (gene 1559); with CYP2E1 (gene 1571); with CYP4A11 (gene 1579); in [7]; in experiment [13]; in [8]) was inactive. Further, the result (in [10]; in [14]; with CYP3A5 (gene 1577); in experiment [11]; in [12]) was inactive. The AC50 in experiment [3] was 51.6 µM (active); in experiment [5] it was 30.3 µM (active).

As to `CC(C)N1C(=O)c2ccccc2NS1(=O)=O`, the call (in experiment [1]; in the experiment with Caspase-3 (Homo sapiens); in [2]; in experiment [3]; in [4]; in experiment [6]) was inactive. Further, the outcome (with CYP2C8 (gene 1558); with CYP2C9 (gene 1559); with CYP2E1 (gene 1571); in the experiment with CYP4A11 (gene 1579); in experiment [7]; in [13]) was inactive. Also, the outcome (in experiment [8]; in experiment [10]; in [14]; with CYP3A5 (gene 1577); in experiment [11]; in experiment [12]) was inactive. The AC50 in experiment [5] is 50 µM (active).
